# Measurements from PubChem BioAssay (NCI).
# About 83,000 compounds went through this panel and 20% of them were active in at least one assay; those are over-represented in the sample as a whole.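 Single-concentration screen, 48 h exposure, 96-well plates. Endpoint: percent growth. Below 10 = active.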 Values without a mark were called inactive. Active and inactive are the calls of the source.
# Test system: MDA-MB-468 breast
# Assay: NCI-60 one-dose screen, 48 h (100 = growth as untreated, 0 = no growth, -100 = all killed)
# Conditions: 10 µM unless noted
row,Compound,growth
1,NC(=O)c1ccc(-c2ccc3ncnc(N4CCc5cc(F)c(Cl)cc54)c3c2)cn1,-7.37% (active)
2,COc1cc2cc(C(=O)N3C[C@@H](CCl)c4c3cc(OC(=O)N(CCC(=O)N3CCN(C)CC3)[C@H]3CCSSC3)c3ccccc43)[nH]c2c(OC)c1OC,-91.5% (active)
3,COc1ccc2[nH]c(=O)c(CSc3ccccc3Nc3nccc(-c4ccc5c(c4)OCO5)n3)cc2c1,66.5%
